A selection follows.
aSyn UTR act – Activators via SNCA 5'UTR binding, MLPCN; hit rate 7.1% among 300,000; activity score, % (tested at 7.5 µM), hits read low; alpha-synuclein 5'UTR reporter, activators screen; in the data active = activity score below about -60%
* hit, by the source's call.

SMILES | aSyn UTR act
CC(=O)COC(=O)c1ccc2noc(-c3ccccc3)c2c1 | -78.0*
CCC(=O)Nc1cccc(-c2cn3ccccc3n2)c1 | -89.3*
Cc1cc(C(=O)N/N=C/c2cccc3ccccc23)c(C)o1 | -62.0*
c1ccc(-c2ccc(SCc3cccnc3)nn2)nc1 | -74.5*
O=C(Nc1nc2ccccc2s1)c1ccccc1[N+](=O)[O-] | -152.6*
Cc1c(C(=O)N2CCc3ccccc32)oc2ccccc12 | -126.1*
O=C(C[n+]1cc(-c2ccc(F)cc2)n2c1CCC2)N1c2ccccc2Sc2ccccc21 | -180.6*
CCOc1ccccc1-c1nc(-c2cccc(Br)c2)no1 | -134.8*
CN(c1ccc(OCC(=O)Nc2nc(-c3ccccc3)cs2)cc1)S(=O)(=O)c1ccc(F)cc1 | -87.6*
CC(=O)Nc1ccc(-c2nc3ccc(NC(C)=O)cc3o2)cc1 | -103.9*
CCc1nnc(NC(=S)Nc2ccccc2)s1 | -123.5*
CCCCn1c(-c2ccccc2)cnc1SCC(=O)NCCc1ccc(OC)c(OC)c1 | -135.8*
CCc1cccc(NC(=O)Nc2ccc3c(c2)OCO3)c1 | -65.5*
CCOCc1nnc(NC(=O)c2cccc(OC)c2)s1 | -96.3*
O=C1NCCN/C1=C\C(=O)c1ccc(F)cc1 | -81.3*
O=C(Nc1ccc2[nH]c(=S)sc2c1)c1ccccc1 | -138.4*
Cc1ccc(-n2c(C)cc(C(=O)COC(=O)c3c(C)noc3C)c2C)cc1 | -199.2*
CCN(CC(=O)Nc1c(F)cccc1F)C(=O)/C=C/c1ccc(S(=O)(=O)N2CCCCCC2)cc1 | 78.4
Cc1cccc(NC(=O)c2ccoc2C)n1 | -86.1*
CCC(=O)Nc1nc(-c2ccc3c(c2)OCCO3)cs1 | -136.3*
Cc1cccc(-n2ccnc2SCC(=O)Nc2nccs2)c1 | -132.4*
NC(=O)C1(N2CCCCC2)CCN(C2CC(=O)NC2=O)CC1 (stereo unspecified) | -85.6*
CSc1ccc(COC(=O)c2cc([N+](=O)[O-])ccc2N2CCOCC2)cc1 | 66.9
COc1ccc(NC(=O)C(=O)N/N=C\c2ccc(CNC(=O)C(=O)Nc3ccc(C)c(C)c3)o2)c(OC)c1 | 88.4
CCOC(=O)N/N=C/c1c(C)nn(-c2ccccc2Cl)c1Cl | -90.6*
SMILES | aSyn UTR act
O=C(Cc1ccc(Br)cc1)N1CCc2ccccc2C1 | -145.0*
Cc1ccc(SSc2cc(C)ccc2N)c(N)c1 | -202.9*
Cc1ccc(OC(=O)c2cccc(S(=O)(=O)N3CCCC3)c2)c(-n2nc3ccccc3n2)c1 | -161.6*
COc1ccc(NC(=O)c2cc3ccccc3o2)cn1 | -215.8*
CC(C)(C)c1ccc(NC(=O)CSc2nnc(-c3n[nH]c4ccccc34)o2)cc1 | -128.7*
S=C(NC1CCCCC1)c1ccc2c(c1)OCO2 | -64.8*
COC(=O)c1ccc(OCc2cc(=O)n3ccsc3n2)cc1 | -133.9*
CC(=O)c1ccc(N2CCc3ccccc3C2)c([N+](=O)[O-])c1 | -68.0*
Cc1[nH]c2ccccc2c1C(=O)C(=O)Nc1ccc2c(c1)OCCO2 | -126.4*
Oc1ccc(Br)cc1-c1cc(-c2ccccc2F)[nH]n1 | -74.2*
COc1ccccc1NC(=O)CSc1nnc(-c2ccccc2)o1 | -89.9*
N/C(=N\OC(=O)COc1ccccc1Cl)c1ccc(Cl)cc1 | -89.6*
O=C(NC(=O)c1ccccc1)Nc1ccccn1 | 64.3
COc1ccc(C)cc1NC(=O)CCc1c(C)nn(-c2ccc(N3CCCCC3)nn2)c1C | -94.7*
CCN(CC)CC#CC(OC)(c1ccccc1)c1ccccc1 | -80.6*
O=C(Nc1sc(-c2ccccc2)cc1C(=O)O)c1ccccc1 | -99.5*
Oc1ccc2ccccc2c1C=Nc1ccccc1-c1nc2ccccc2[nH]1 | -79.1*
CCOc1ccccc1NC(=O)c1cccc(NC(=O)c2ccco2)c1 | -184.8*
Cc1nn(-c2ccccc2)c(Cl)c1/C=N/NC(=O)OC(C)(C)C | -131.1*
COc1ccc(C(=O)Nc2nnc(SCC(=O)NC3CCCC3)s2)c(OC)c1 | 58.1
COc1ccc(NC(=S)Nc2cccc3cnccc23)cc1 | -72.5*
CCCC(=O)Nc1ccc(-c2nc3cc(C)ccc3o2)cc1 | -149.2*
CCOC(=O)c1sc(Nc2nc3ccc(OC)cc3s2)cc1C | -68.9*
CCOc1ccc2nc(SCc3ccccc3C#N)sc2c1 | -220.4*
Cc1ccc(SCC(=O)Nc2ccc(N3CCN(C)CC3)c(F)c2)cc1 | -81.9*
SMILES | aSyn UTR act
CN1CCN(C(=O)c2ccc3c(c2)NC(=O)/C(=C/c2ccccc2)S3)CC1 | -87.6*
COc1ccc(/C=C/C(=O)c2ccoc2)cc1 | -62.4*
N/C(=N\OC(=O)c1ccccc1Cl)c1cccnc1 | -167.7*
CC(C)(C)c1cc(Cl)c(O)c(NC(=S)NC(=O)c2cccnc2)c1 | 79.6
O=C(c1ccccc1)c1ccc(-c2ccc(O)cc2)cc1 | -251.1*
Cc1ncc(CO)c(/C=N/Nc2ccc(C(F)(F)F)cn2)c1O | 87.6
COc1ccc(NC(=O)c2ccc(C)cc2Cl)c([N+](=O)[O-])c1 | -131.2*
O=C(Nc1ccc2oc(-c3ccccc3)nc2c1)c1ccco1 | -156.0*
Brc1ccc(/C=N/Nc2nc3ccccc3o2)cc1 | -190.6*
O=C(Nc1ccc2ccccc2n1)c1ccc(Cl)cc1 | -145.0*
Cc1cccc(Nc2ccc([N+](=O)[O-])cn2)c1 | -87.2*
O=C(c1ccc2nc(N3CCCCC3)sc2c1)N1CCN(c2ccccn2)CC1 | -111.5*
Cc1ccc(N2CCN(c3ccc(NCc4nc5ccccc5n4C)cc3)CC2)cc1 | -89.4*
C/C(N)=C(/C#N)C(=O)CSc1nn(-c2ccc(Cl)cc2)c(=S)s1 | -73.8*
CN1CCN(c2ccc(NC(=O)c3ccc([N+](=O)[O-])o3)cc2Cl)CC1 | 60.5
O=C(NC1=NCCS1)c1cccc(Br)c1 | -74.7*
COc1ccc(NC(=S)NNc2ccc(C(=O)O)cc2)cc1 | -107.1*
S=C(NCCc1cccc(Cl)c1)NC1CCCCC1 | -118.5*
O=C(Nc1ccccn1)c1ccc(C(=O)c2ccccc2)cc1 | -107.8*
CCCn1ncc2c(Nc3ccc(C)c(C)c3)ncnc21 | -92.3*
CCc1sc(C(=O)Nc2cccnc2)cc1Br | -110.5*
CCOC(=O)c1oc2nc3c(cc2c1N)CCCC3 | -107.4*
c1ccc2c(c1)oc1c(NCC3CCCO3)ncnc12 (stereo unspecified) | -178.5*
CN1CCN(/N=C/c2ccc(OCc3ccccc3)cc2)CC1 | -73.1*
Cc1ccc(NC(=O)Nc2ccc(Cl)cc2)c(Br)c1 | -154.9*
SMILES | aSyn UTR act
COC(=O)c1ccccc1OCCCOc1ccc(C=O)cc1OC | -106.7*
Clc1ccc(-c2cn3cccnc3n2)cc1 | -132.1*
Nc1ccccc1C(=O)Nc1cccc2ccccc12 | -204.4*
O=C(c1c(Cl)nc2sccn12)N(C(=O)c1c(Cl)nc2sccn12)c1ccc(Cl)cn1 | -195.5*
Cc1c(C(=O)N2CCN(C)CC2)oc2ccc(Br)cc12 | -103.6*
O=C(Nc1ccccc1F)c1ccc(CSc2ccccc2)o1 | -69.5*
O=C(O)c1ccc(N/N=C/c2ccc(F)c(F)c2)cc1 | -72.9*
COc1ccc(/C=C/C(=O)c2ccccc2O)cc1 | -233.5*
Clc1ccccc1CN1CCN(/N=C/C=C\c2ccco2)CC1 | -78.3*
O=C(CN1CCCCC1)Nc1nc(-c2ccc(F)c(F)c2)cs1 | -99.5*
O=C(N/N=C/C(Br)=C/c1ccccc1)c1cc(-c2ccco2)[nH]n1 | -62.1*
O=C1CCCCC/C1=N/Nc1ccc(OCc2ccccc2)cc1 | -74.0*
Cc1ccc2nc(C3CCCCC3)[nH]c2c1 | -93.5*
COC(=O)Cn1c(=NC(=O)c2ccc([N+](=O)[O-])s2)sc2cc(Br)ccc21 | -67.8*

Screening data from PubChem BioAssay.
